High-throughput results deposited in PubChem BioAssay by Broad Institute.
aSyn 5UTR act = Activators via SNCA 5'UTR binding, MLPCN; alpha-synuclein 5'UTR reporter, activators screen; activity score, % (tested at 7.5 µM), hits read low; 7.1% of 300,000 active; AID 1814; in the data active means activity score below about -60%
Hits are given with their value; 0 = inactive. These entries were drawn from the full list.

SMILES	aSyn 5UTR act
CCc1c(C(=O)Nc2ccc(C)c(C)c2)[nH]c(C)c1C(C)=O	-146
CCN1C(=O)/C(=C/C=C2/CCCN2C)OC1=S	-151.7
O=C(CSc1nc2cc(Cl)ccc2s1)c1ccco1	-210
Cc1nc2ccc(NC(=O)CCC3CCCC3)cc2s1	-143
CCOC(=O)C1(Cc2ccccc2Cl)CCN(C(=O)c2cc(C)on2)CC1	-83.5
O=C(/C=C/Nc1cccc([N+](=O)[O-])c1)c1cccs1	-279
O=C(NCCc1ccccc1)c1cnc2n(c1=O)CCS2	-79.5
N#CCCN1CCN(C(=S)c2ccc(-c3ccc(Cl)cc3)o2)CC1	-88.0
Cc1cc(-c2ccccc2)n(-c2ccccc2)n1	-84
COc1ccc(-c2csc(Nc3cc(C)ccn3)n2)cc1C	-155
C=CCNC(=O)C1CCN(c2nc(C)cc(-c3ccccc3)n2)CC1	-97
COc1ccc(-n2ncc3c(NCCCN4CCOCC4)ncnc32)cc1	-120
COc1cccc(C(=O)Nc2ccc(Cl)c(C(F)(F)F)c2)c1	-108
COc1cc(C(=O)Oc2c(CN3CCOCC3)cc(Cl)c3cccnc23)cc(OC)c1OC	0
C=CCNC(=O)c1sc(-c2ccccc2)nc1C	-67
CC(=O)c1ccc(Nc2ccc(-c3ccccc3F)nn2)cc1	-172
CC1CCc2c(sc3ncnc(NS(=O)(=O)c4cccs4)c23)C1 (stereo unspecified)	-100.8
CCOC(=O)/C(N=Nc1ccc2c(c1)OCO2)=C(\C)O	-123.3
COc1ccc(C(=O)N2CCc3ccc(NC(=O)c4ccccn4)cc3C2)cc1F	-101
Clc1ccc(CO/N=C2\CCCc3nonc32)cc1	-70
Cc1ccc(C2/C(=C(/O)c3cnn(-c4ccccc4)c3C)C(=O)C(=O)N2CCN2CCOCC2)o1 (stereo unspecified)	-121
O=C(N/N=C/c1ccc(OC(=O)c2cccs2)cc1)c1cccc(F)c1	-97
O=C(Nc1ccc2c(c1)OCO2)OCc1ccccc1	-123
CCN(C(=O)c1cc2c(=O)n3ccccc3nc2n1C)C1CCCCC1	-74.8
O=C(COc1ccccc1C(=O)c1cnn(-c2ccccc2)c1)Nc1ccc2ccccc2c1	-136.2
SMILES	aSyn 5UTR act
COc1cccc(OCc2cc(C(=O)N(C)Cc3nccn3C)no2)c1	-142
Fc1cccc(/C=N/NC(=S)Nc2ccccc2Cl)c1	-231
NS(=O)(=O)c1cc2c(cc1Cl)NC(C1C[C@H]3C=C[C@@H]1C3)NS2(=O)=O (stereo partly specified)	-79.7
N/C(=N\OC(=O)c1ccccc1[N+](=O)[O-])c1ccccn1	-104
O=C(CNS(=O)(=O)c1ccc2ccccc2c1)OCc1csc(-c2ccccc2)n1	-62.2
CC(=O)Nc1ccc2nc(NC(=O)COc3ccccc3Cl)sc2c1	-69
Cc1ccc(NC(=S)Nc2ccccn2)c(C)c1	-147
CC(C)(C)S(=O)(=O)c1cnc(-c2ccc(Cl)cc2)nc1N	-114
COc1ccc2oc(-c3ccc(C)c(NC(=O)CSc4ccc(Cl)cc4)c3)nc2c1	-133
CC(/C=N/NC(=O)c1sc(N)nc1C)=C\c1ccccc1	-116
CC(C)(C)c1nnc(N/N=C/c2cc(Br)ccc2O)n(N)c1=O	0
NC(=S)N=Nc1ccc(NN=C(N)N)cc1	0
O=S(=O)(c1cccc(-c2nnc(SCc3nc4ccccc4s3)o2)c1)N1CCOCC1	-187
O=C(N/N=C/c1ccc([N+](=O)[O-])o1)c1cc(-c2cccc(Br)c2)nc2ccccc12	-82.6
Clc1ccc(C2=NNC(=NCC3CCCO3)SC2)cc1 (stereo unspecified)	-73.1
COc1ccc(-n2c(SC(C)C(=O)Nc3ncc(Cl)cc3Cl)nc3ccccc32)cc1 (stereo unspecified)	0
O=C(CSc1ncnc2c(-c3ccc(Cl)cc3)nsc12)c1ccccc1	-98
Oc1cccc2ccc(/C=C/c3c(F)cccc3Cl)nc12	-114.0
CC(/C=N/Nc1nc2ccccc2[nH]1)=C\c1ccccc1	-70
OCCNc1c2ccccc2nc2c(F)c(F)c(F)c(F)c12	-83.6
Cc1ccc(NC(=O)n2ncc3c(C)cccc32)cc1F	-71
CCOC(=O)CSc1nc2cc(C)ccc2cc1C#N	-150.0
c1ccc(-n2ncc3c2ncn2nc(-c4ccco4)nc32)cc1	-131.1
Cc1nc2ccc(NC(=O)Cc3c(F)cccc3Cl)cc2s1	-126
CCN(CC)c1ccc2c(cc1=O)[C@@H](NC)CCc1cc(OC)c(OC)c(OC)c1-2	0
SMILES	aSyn 5UTR act
COc1ccc(N=CC2=C(O)c3ccccc3C2=O)cc1	-80
CN(C(=O)c1ccc2c(Cl)c3c(nc2c1)CCC3)c1ccccc1	-223
Cc1ccc(Cl)cc1Nc1nc(-c2sc(NC(=O)c3cccc(Cl)c3)nc2C)cs1	-200.9
Cc1c(NC(=S)NC(=O)Cc2ccccc2)cccc1C(=O)O	-79
O=C(COc1ccc(Br)cc1)Nc1ccc(-c2nnc(-c3ccco3)o2)cc1	-80.4
COc1ccc(CNC(=S)N/N=C(/C)c2ccccc2)cc1	-107
CCOc1ccc(N2C(=O)c3ccccc3C2O)cc1 (stereo unspecified)	-96
CNC[C@@H](CC1CCCCC1)NC[C@H](CC(C)C)NCCc1cccc(C(F)(F)F)c1	0
O=C(c1cnn(-c2ccccc2)c1)c1ccc2ccccc2c1O	-119.4
COCCn1c(C)cc(C(=O)COC(=O)c2ccc(Br)o2)c1C	-100
CCN(CC)c1ccc2cc(-c3nc4ccccc4n3C)c(=O)oc2c1	-226
Clc1ccc(N=C2SCC3CCCCN23)cc1 (stereo unspecified)	-144.7
COc1ccc(NC(=O)CCOc2ccccc2)cc1	-126
CC(C)Nc1nnc(SCC(=O)Nc2ccc3c(c2)C(=O)c2ccccc2C3=O)s1	-184
O=C(CNC(=O)c1ccc(Cl)cc1)c1ccccc1	-100
Nc1c(-c2ccc(Cl)cc2)cnn1-c1cccc(C(F)(F)F)c1	-102
Cn1c(SC/C=C/c2ccccc2)nnc1-c1cnccn1	-63
COc1ccccc1-n1c(C)cc(/C=C2\C(=N)N3N=C(CC(=O)N4CCOCC4)SC3=NC2=O)c1C	-72
O=C1CC(/C=C/c2ccc(Cl)cc2)=Nc2ccccc2N1	-226
COc1cc2c(cc1OC)CN(C(=O)c1ccc([N+](=O)[O-])o1)CC2	-175
COc1ccc(C(=O)c2cnc(/N=C/N(C)C)s2)cc1	-93
O=[N+]([O-])c1ccc(N/N=C/c2ccccc2O)cc1	-165
Fc1ccc(OCc2nc3ccccc3s2)cc1	-178
CC(C)(C)c1ccc(NC(=O)COC(=O)C2=COCCO2)cc1	-89.5
COc1cccc(-c2nnn(CC(C)=O)n2)c1	-121.8
SMILES	aSyn 5UTR act
Cc1ccc2c(c1)NC(=O)c1cccnc1N2	-140.3
O=C(Nc1cccc2nsnc12)c1ccc2c(c1)OCCO2	-213
COc1ccc(-c2c(C#N)c(N)nc(Sc3ccc(Cl)cc3)c2C#N)cc1	0
O=C(NC1CCCC1)c1ccc([N+](=O)[O-])s1	-153.1
O=C(N/N=C/c1c(O)ccc2ccccc12)c1[nH]ncc1Br	0
Cc1ccc(OCC(=O)Nc2ccccc2[N+](=O)[O-])c(Br)c1	-207.2
O=C(Nc1ccc2c(c1)OCCO2)c1ccccn1	0
Cn1c(SCC(=O)c2ccccc2)nnc1-c1ccccn1	-128
COc1ccc(C2OC3=C(Nc4cc(C)c(C)cc4N3)C2=O)cc1 (stereo unspecified)	-98
COc1ccc(CSc2nnc(-c3ccncc3)n2C)cc1F	-94
COc1ccccc1NC(=O)c1ccc(-c2ccccc2F)o1	-145
O=C(NCc1ccco1)c1cc(-c2ccc3c(c2)OCO3)on1	-97
COc1ccc(NC(=O)c2csc3c2CCCC3)cc1	-193
CCCCCc1nnc(NC(=O)C2CCCO2)s1 (stereo unspecified)	-90
Cn1c(SCc2cccc(F)c2)nnc1-c1ccccn1	-142
COc1cc(/C=N/NC(=O)c2ccncc2)ccc1OCC(=O)Nc1ccccc1	-100.2
CCOc1cc(/C=N/Nc2cccc(C(=O)O)c2)ccc1OC(=O)c1ccccc1	0
